Drawing on PubChem BioAssay, this text covers composite z-score and z-score for five compounds.

Active and inactive are the calls of the source. Unless noted, the rule behind the calls is not given here.

Assay [1] is described as follows: compounds binding Alexa647 anti-His antibody – biochemical, small-molecule microarray, 635 nm fluorescence, artefact control for SMM control protein annotation, primary screen (AID 1128).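 Note: score merges feature fluorescence with signal-to-noise for each printed compound spot.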 Conditions: higher = more signal.
Assay [2] deals with Human papillomavirus type 1a E7 protein (residues 1-88). The assay is described as follows: HPV1a E7 small-molecule binders, primary screen, biochemical, small-molecule microarray, residues 1-88, 635 nm (AID 1129). As to conditions: small-molecule microarray binding, fluorescence 635 nm; higher = more signal.
In assay [3] the target is Focal adhesion kinase 1 (Homo sapiens) (UniProt Q05397). The assay is described as follows: PTK2 protein binding on printed compound slides – biochemical, small-molecule microarray, 635/667 nm fluorescence, BSA, DTT, primary screen (AID 1130).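 Note: composite of spot emission at 667 nm and signal to noise over triplicate slides.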 Conditions: 635 nm fluorescence, higher = more signal.
The subject of assay [4] is Fibrinogen (Alexa647-labelled). The assay is described as follows: Alexa647-fibrinogen binding to printed small molecules – biochemical, small-molecule microarray, 635/667 nm fluorescence, artefact control for SMM control-protein annotation, profiling panel (AID 1131).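 Note: z-score merges 667 nm fluorescence with per-spot signal-to-noise over triplicate slides.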 Conditions: fibrinogen-A647 binding fluorescence, higher = more signal.
The target in assay [5] is Follistatin (Homo sapiens) (UniProt P19883). The assay is described as follows: FST protein binding to printed compounds – biochemical, small-molecule microarray, 635/667 nm fluorescence, primary screen (AID 1132). Conditions: 635 nm fluorescence, higher = more signal.
Assay [6] deals with Fibroblast growth factor 2 (Homo sapiens) (UniProt P09038). The assay is described as follows: basic fibroblast growth factor binding to printed compounds – biochemical, small-molecule microarray, 635/667 nm fluorescence, primary screen (AID 1133). As to conditions: FGF2, fluorescence 635/667, higher = more signal.
Assay [7] in a line: JC-1 mitochondrial potential readout, lung cancer cells – cell-based, A549, JC-1 fluorescence, basal, 24 h, 100 nL, profiling panel (AID 1138).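 Note: A549 lung adenocarcinoma cells under basal conditions with no added stimulus; test concentration not given here.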 Conditions: higher = more signal.
The test system of another assay is Lefty1. The assay is described as follows: Lefty1 protein binding to printed compounds – biochemical, small-molecule microarray, 635/667 nm fluorescence, primary screen (AID 1139). Conditions: fluorescence 635/667, higher = more signal.
Assay [8] has as its system wheat germ agglutinin (Triticum aestivum), Alexa647-labelled. The assay is described as follows: Alexa647-WGA lectin binding to printed small molecules – biochemical, small-molecule microarray, 635/667 nm fluorescence, artefact control for SMM control-protein annotation, profiling panel (AID 1140).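 Note: score merges 667 nm feature emission with signal to noise over triplicate slides.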 Conditions: WGA-A647 binding, 635 nm fluorescence, higher = more signal.
Assay [9] concerns the target Luciferin 4-monooxygenase (Photinus pyralis) (UniProt P08659). The assay is described as follows: inhibition of purified Photinus pyralis luciferase – biochemical, luminescence, purified enzyme, 2006 set, primary screen (AID 1141).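 Note: cell-free assay with purified firefly luciferase at 100 ng per well in PBS; test concentration not given here.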 As to conditions: purified firefly luciferase, SteadyGlo luminescence, 30 min; higher = more signal, called active from +8 up or from −8 down.

Assay [10] concerns Wnt5a (protein binding on small-molecule microarray). The assay is described as follows: small molecules binding Wnt5a protein – biophysical, small-molecule microarray, 635/667 nm fluorescence, primary screen (AID 1142).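 Note: fluorescence read at 667 nm with signal to noise per printed feature.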 Conditions: 635 nm fluorescence, higher = more signal.
Assay [11] can be described thus: ATP-based viability of Huh7 replicon cells – cell-based, CellTiter-Glo luminescence, basal, 48 h, cytotoxicity control for HCV replication inhibitor project, primary screen (AID 1143).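 Note: Huh7 hepatoma cells carrying a hepatitis C replication reporter with no stimulus; test concentration not given here.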 As to conditions: higher = more signal, called active from +8 up or from −8 down. A general note: Replicon systems follow genome replication, usually without infectious particles.
Assay [12] is described as follows: Pseudomonas biofilm growth suppression – PAO1 strain, BacTiter-Glo luminescence, LB-PBS, primary screen (AID 1144). As to conditions: P. aeruginosa PAO1 biofilm, 12 h, higher = more signal.
A short description of assay [13]: basal CRE-LacZ reporter activity in PC12 – cell-based, unstimulated, primary screen (AID 1145). As to conditions: no forskolin, luminescence, 4.5 h, higher = more signal, called active from +8 up or from −8 down.
A short description of assay [14]: forskolin-driven CRE-LacZ activity in PC12 – cell-based, CRE-LacZ reporter, forskolin-stimulated, primary screen (AID 1146).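 Note: PC12 cells with 6xCRE LacZ reporter stimulated by forskolin 10 µM; beta-galactosidase reporter signal reflecting CREB driven transcription.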 Conditions: luminescence, 4.5 h, higher = more signal, called active from +8 up or from −8 down.
For assay [15], the target named is Streptavidin (Streptomyces avidinii) (UniProt P22629). Kind of assay: compounds binding control protein streptavidin – biophysical, small-molecule microarray, 635/667 nm fluorescence, artefact control for SMM compound annotation, primary screen (AID 1147).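 Note: signal reflects streptavidin binding to arrayed compounds as a control protein.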 Conditions: higher = more signal.
Assay [16] is described as follows: probe aInhba binding on compound microarray – biochemical, small-molecule microarray, 635/667 nm fluorescence, primary screen (AID 1148).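 Note: score merges 667nm spot fluorescence with signal-to-noise for antibody binding to printed compounds.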 As to conditions: higher = more signal.
For assay [17], the target named is Torsin-1A (Homo sapiens) (UniProt O14656). The assay is described as follows: TOR1A wild-type binding on microarray – cell lysate, small-molecule microarray, lysate, 635/667 nm, primary screen (AID 1149). As to conditions: COS7 hTOR1A-WT lysate, 635 nm fluorescence, higher = more signal.
The target is the same in assay [18]. Kind of assay: torsin A mutant lysate binding on microarrays – cell lysate, small-molecule microarray, COS7 lysate, 635/667 nm fluorescence, primary screen (AID 1150).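 Note: score pools 667 nm emission and signal to noise measuring lysate protein binding.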 Conditions: COS7 hTOR1A mutant lysate, 635 nm fluorescence, higher = more signal.
The test system of assay [19] is Sonic hedgehog protein (Shh). Kind of assay: Sonic hedgehog microarray binding compounds – biochemical, small-molecule microarray, 635/667 nm fluorescence, primary screen (AID 1151).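 Note: Shh protein binding to compounds spotted on small-molecule microarray slides; score combines spot fluorescence intensity with signal-to-noise across triplicate slides.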 Conditions: 635 nm fluorescence, higher = more signal.

Chain of Fibroblast growth factor 2 (Homo sapiens) (P09038 whole entry, looked up): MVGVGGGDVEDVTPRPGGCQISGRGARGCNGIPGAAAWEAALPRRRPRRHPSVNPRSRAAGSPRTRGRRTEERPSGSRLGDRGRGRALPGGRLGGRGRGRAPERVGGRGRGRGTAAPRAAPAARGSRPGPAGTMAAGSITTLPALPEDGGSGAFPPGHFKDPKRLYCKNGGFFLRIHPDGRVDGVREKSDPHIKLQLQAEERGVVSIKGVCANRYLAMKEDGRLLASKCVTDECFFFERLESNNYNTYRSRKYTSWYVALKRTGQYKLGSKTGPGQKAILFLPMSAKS
Chain of Follistatin (Homo sapiens) (P19883 whole entry, looked up): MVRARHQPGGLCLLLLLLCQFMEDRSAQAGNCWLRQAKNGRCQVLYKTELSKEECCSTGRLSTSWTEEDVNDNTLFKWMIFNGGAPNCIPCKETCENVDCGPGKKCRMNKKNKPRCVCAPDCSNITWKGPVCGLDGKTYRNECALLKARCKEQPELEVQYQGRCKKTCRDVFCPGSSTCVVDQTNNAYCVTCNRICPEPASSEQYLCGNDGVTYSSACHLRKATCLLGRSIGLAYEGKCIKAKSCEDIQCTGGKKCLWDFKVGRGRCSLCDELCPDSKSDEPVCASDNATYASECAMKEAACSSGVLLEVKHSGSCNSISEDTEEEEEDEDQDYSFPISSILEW
Chain of Torsin-1A (Homo sapiens) (O14656 whole entry, looked up): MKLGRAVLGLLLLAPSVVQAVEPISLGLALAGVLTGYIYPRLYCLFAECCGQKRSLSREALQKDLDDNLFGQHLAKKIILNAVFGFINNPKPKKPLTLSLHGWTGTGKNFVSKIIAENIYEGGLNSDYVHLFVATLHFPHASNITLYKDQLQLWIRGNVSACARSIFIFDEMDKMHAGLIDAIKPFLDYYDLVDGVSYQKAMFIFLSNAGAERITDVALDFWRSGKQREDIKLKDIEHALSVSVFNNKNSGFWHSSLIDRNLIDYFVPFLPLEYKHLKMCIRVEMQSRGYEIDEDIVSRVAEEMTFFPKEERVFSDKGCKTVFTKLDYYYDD
Chain of Streptavidin (Streptomyces avidinii) (P22629 whole entry, looked up): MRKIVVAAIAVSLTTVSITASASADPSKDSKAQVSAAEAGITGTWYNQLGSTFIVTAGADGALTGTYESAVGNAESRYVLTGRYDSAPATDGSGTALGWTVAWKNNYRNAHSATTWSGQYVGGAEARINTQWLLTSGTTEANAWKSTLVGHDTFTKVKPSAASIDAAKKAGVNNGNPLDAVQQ
Chain of Focal adhesion kinase 1 (Homo sapiens) (Q05397 whole entry, looked up): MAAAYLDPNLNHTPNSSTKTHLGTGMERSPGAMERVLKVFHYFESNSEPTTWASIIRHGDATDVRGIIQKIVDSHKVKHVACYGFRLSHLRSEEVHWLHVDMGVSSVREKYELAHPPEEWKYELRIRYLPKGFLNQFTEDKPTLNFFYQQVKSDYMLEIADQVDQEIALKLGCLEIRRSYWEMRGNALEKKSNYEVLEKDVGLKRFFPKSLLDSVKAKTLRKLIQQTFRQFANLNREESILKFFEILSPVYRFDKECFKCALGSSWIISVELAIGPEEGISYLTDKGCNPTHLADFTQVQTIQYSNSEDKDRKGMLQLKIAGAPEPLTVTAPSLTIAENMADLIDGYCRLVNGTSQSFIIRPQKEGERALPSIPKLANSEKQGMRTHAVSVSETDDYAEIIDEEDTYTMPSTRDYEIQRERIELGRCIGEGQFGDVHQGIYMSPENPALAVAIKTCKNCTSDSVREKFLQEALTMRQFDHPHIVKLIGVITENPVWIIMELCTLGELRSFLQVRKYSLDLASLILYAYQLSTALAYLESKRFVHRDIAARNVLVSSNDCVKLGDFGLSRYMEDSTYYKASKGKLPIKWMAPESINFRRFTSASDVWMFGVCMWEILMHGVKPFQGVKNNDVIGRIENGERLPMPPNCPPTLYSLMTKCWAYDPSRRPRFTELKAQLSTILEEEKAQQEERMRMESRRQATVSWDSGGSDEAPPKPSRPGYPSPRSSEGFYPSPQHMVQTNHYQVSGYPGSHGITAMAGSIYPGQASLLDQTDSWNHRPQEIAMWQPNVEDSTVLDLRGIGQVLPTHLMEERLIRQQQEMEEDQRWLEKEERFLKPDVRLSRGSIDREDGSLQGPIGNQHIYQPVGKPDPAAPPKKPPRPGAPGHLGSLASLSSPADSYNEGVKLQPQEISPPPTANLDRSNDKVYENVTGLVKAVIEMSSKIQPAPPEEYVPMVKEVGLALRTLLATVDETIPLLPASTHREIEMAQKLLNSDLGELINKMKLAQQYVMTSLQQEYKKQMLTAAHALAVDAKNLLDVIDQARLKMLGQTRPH
Chain of Luciferin 4-monooxygenase (Photinus pyralis) (P08659 whole entry, looked up): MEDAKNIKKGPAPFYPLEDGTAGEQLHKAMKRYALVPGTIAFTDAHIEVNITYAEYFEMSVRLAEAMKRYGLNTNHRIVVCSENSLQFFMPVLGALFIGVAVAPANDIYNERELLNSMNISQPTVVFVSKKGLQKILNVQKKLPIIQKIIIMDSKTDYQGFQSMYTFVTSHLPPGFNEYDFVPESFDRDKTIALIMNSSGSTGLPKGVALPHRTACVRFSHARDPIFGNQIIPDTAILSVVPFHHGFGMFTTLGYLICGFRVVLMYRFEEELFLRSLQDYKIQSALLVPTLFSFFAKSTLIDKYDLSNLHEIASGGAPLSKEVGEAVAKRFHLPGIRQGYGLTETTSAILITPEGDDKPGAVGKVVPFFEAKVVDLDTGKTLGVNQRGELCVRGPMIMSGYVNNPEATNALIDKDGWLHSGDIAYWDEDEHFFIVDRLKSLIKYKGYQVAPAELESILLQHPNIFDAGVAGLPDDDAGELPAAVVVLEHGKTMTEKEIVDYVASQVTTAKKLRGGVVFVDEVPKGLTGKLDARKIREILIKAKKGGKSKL

In the case of `COC(=O)[C@@]1(Cc2ccc(OC)cc2)[C@H]2c3cc(C(=O)N4CCCC4)n(Cc4ccc(O)c(OC)c4)c3C[C@H]2CN1C(=O)c1ccccc1`, the composite z-score is 2.89 in [1]; 0.926 in assay [2]; 0.264 in [3]; 0.724 in assay [4]; 0.379 in [5]; -0.1 in [6]. The composite z-score in the assay on Lefty1 is -0.304; in [8], 1.11; in assay [10] it was 1.22; in assay [15], 2.18; in [16], 1.21; with Torsin-1A (Homo sapiens) [17], -0.208. Besides, the values for the composite z-score (with Torsin-1A (Homo sapiens) [18]; in [19]) were 0.669 and -0.466, respectively. Besides, the z-score in assay [7] was 1.44; in [9], 1.62 (inactive); in assay [11], -1.28 (inactive); in assay [12] it was -0.117 (inactive); in assay [13], 0.962 (inactive); in assay [14] it was 0.549 (inactive).
Regarding `CCCC[C@@H]1C[C@H]1[C@@H](NC(=O)c1ccco1)c1ccccc1C(F)(F)F`, the composite z-score in assay [1] is -0.422; in [2], 0.0662; in assay [3] it was 0.57; in assay [4], 0.349; in assay [5], 0.674; in assay [6], -0.527. The composite z-score in the assay on Lefty1 is -0.302; in assay [8], 1.15; in assay [10] it was 0.667; in assay [15], 1.42; in assay [16], 2.01; with Torsin-1A (Homo sapiens) [17], 0.408. The composite z-score with Torsin-1A (Homo sapiens) [18] is -0.0311; in assay [19] it was 0.0509. The z-score in assay [7] was -0.914; in [9], 1.8 (inactive); in assay [11] it was -0.547 (inactive); in assay [12], 0.431 (inactive); in assay [13], 0.773 (inactive); in assay [14] it was 1.3 (inactive).
Consider `C=CCNC(=O)[C@@H]1[C@H]2C(=O)O[C@H](c3ccccc3)[C@H](c3ccccc3)N2[C@H](c2ccc(O)cc2)[C@@]12C(=O)Nc1ccc(C#CCNC(N)=O)cc12`, for which the composite z-score was -0.22 in assay [1]; -0.222 in [2]; 0.186 in assay [3]; -0.609 in assay [4]; 0.842 in assay [5]; -0.598 in [6]. In addition, the composite z-score in the assay with Lefty1 is 0.538; in assay [8], 0.414; in [10] it was -0.525; in [15] it was -0.325; in assay [16] it was -0.339; with Torsin-1A (Homo sapiens) [17] it was -0.138. The composite z-score with Torsin-1A (Homo sapiens) [18] is 0.121; in assay [19], 0.316. Moreover, the z-score in [7] is -1.27; in assay [9], -0.895 (inactive); in [11], -0.0804 (inactive); in [12], -0.233 (inactive); in assay [13], 1.21 (inactive); in assay [14], -0.434 (inactive).
As to `CCCC[C@@H]1C[C@H]1[C@@H](NC(=O)c1cccs1)c1ccc(-c2ccccc2)cc1`, the composite z-score in assay [1] was 0.433; in assay [2], 0.852; in assay [3], 0.0412; in assay [4], 0.149; in assay [5], 0.552; in assay [6] it was -0.292. For the same compound, the composite z-score with Lefty1 is 0.361; in assay [8], 0.849; in assay [10] it was -0.0739; in [15], 0.0523; in assay [16], 0.0541; with Torsin-1A (Homo sapiens) [17], -0.473. For the same compound, the values for the composite z-score (with Torsin-1A (Homo sapiens) [18]; in [19]) were -0.0352 and 1.73, respectively. For the same compound, the z-score in [7] was 0.319; in assay [9], 1.65 (inactive); in assay [11], -2.14 (inactive); in [12], -0.218 (inactive); in assay [13], 1.35 (inactive); in assay [14], 2.05 (inactive).
Consider `O=C1O[C@H](c2ccccc2)[C@H](c2ccccc2)N2[C@H]1[C@@H](C(=O)N1CCCCCCC1)[C@]1(C(=O)Nc3ccc(C#CC4=CCCCC4)cc31)[C@H]2c1ccc(OCCO)cc1`, for which the composite z-score in assay [1] worked out at 2.15; in assay [2] it was 1.26; in assay [3], 3.18; in assay [4], 0.9; in [5], 1.49; in [6] it was 0.833. Moreover, the composite z-score worked out at 1.65 in the assay with Lefty1; 1.47 in assay [8]; 1.79 in [10]; 3.17 in assay [15]; 2.23 in [16]; 1.5 with Torsin-1A (Homo sapiens) [17]. For the same compound, the composite z-score was found to be 1.88 in the assay with Torsin-1A (Homo sapiens) [18] and 1.59 in [19]. Further, the z-score in assay [7] is -1.3; in assay [9], -1.2 (inactive); in assay [11] it was -5.63 (inactive); in [12], -0.761 (inactive); in assay [13], 0.182 (inactive); in [14], -0.617 (inactive).
